Set-up in all cases: scale not given: direction of the effect not stated beside the values
Test [1] has as its target Protein translocase subunit SecA (Escherichia coli (strain K12)) (UniProt P10408). Nature of the test: Assay to Identify E. coli SecA ATPase Inhibitors. The format is functional. The note with it: 30 µM.
The target in test [2] is T1, Ubiquitin-activating enzyme e1, putative (Leishmania donovani (strain BPK282A1)) (UniProt E9BSI1).
T1 sequence (whole entry): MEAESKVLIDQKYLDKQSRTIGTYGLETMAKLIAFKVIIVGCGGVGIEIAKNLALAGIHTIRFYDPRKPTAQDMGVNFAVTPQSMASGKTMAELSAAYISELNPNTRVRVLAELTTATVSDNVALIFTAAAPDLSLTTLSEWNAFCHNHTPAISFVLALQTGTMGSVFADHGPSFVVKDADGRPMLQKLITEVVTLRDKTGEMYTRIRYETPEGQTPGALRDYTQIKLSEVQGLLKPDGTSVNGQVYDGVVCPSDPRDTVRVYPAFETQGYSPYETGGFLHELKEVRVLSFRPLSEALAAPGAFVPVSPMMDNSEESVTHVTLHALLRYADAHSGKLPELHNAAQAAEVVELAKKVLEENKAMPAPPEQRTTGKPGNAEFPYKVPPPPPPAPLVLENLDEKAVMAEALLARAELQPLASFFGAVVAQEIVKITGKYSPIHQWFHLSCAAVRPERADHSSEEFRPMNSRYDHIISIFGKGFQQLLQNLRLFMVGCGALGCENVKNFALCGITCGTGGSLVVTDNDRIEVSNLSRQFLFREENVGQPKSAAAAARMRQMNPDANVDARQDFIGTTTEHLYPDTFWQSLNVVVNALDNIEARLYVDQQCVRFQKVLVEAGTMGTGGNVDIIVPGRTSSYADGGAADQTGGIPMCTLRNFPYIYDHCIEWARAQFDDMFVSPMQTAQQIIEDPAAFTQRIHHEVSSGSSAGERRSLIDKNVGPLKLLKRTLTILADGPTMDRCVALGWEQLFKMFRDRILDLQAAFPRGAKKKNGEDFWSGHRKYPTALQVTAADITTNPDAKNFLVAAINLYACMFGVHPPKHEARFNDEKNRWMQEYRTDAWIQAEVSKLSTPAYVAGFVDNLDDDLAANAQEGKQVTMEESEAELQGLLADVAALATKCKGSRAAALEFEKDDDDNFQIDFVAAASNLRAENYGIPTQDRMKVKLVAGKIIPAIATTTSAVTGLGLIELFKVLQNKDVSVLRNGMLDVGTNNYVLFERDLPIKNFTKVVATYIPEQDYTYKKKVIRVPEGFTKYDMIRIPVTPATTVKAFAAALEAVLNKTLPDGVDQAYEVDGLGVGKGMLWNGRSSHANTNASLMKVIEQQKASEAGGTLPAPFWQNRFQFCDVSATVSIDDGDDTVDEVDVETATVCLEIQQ
The experiment in a line: Leishmania donovani Ubiquitin Activating Enzyme (LdE1). The format is functional. The note with it: 30 µM.

Test [3] deals with AMP-activated protein kinase, AMPK (Homo sapiens) (UniProt P54646+O43741+P54619+Q9UGJ0+Q9Y478+Q13131+Q9UGI9). The experiment in a line: AMP-dependent Kinase enzyme assay. An in vitro enzyme assay that detects ADP turnover that is directly proportional to AMPK activity. This uses naive AMPK that is activated during the assay with MK-8722. The format is functional. The conditions noted are these: 30 µM.

The target in test [4] is Sialic acid-binding Ig-like lectin 9 (Homo sapiens) (UniProt Q9Y336). The experiment in a line: Hs-Siglec9 ALPHAscreen SOP 20170721. The note with it: 10 µM.
Chain of Sialic acid-binding Ig-like lectin 9 (Homo sapiens) (Q9Y336 whole entry): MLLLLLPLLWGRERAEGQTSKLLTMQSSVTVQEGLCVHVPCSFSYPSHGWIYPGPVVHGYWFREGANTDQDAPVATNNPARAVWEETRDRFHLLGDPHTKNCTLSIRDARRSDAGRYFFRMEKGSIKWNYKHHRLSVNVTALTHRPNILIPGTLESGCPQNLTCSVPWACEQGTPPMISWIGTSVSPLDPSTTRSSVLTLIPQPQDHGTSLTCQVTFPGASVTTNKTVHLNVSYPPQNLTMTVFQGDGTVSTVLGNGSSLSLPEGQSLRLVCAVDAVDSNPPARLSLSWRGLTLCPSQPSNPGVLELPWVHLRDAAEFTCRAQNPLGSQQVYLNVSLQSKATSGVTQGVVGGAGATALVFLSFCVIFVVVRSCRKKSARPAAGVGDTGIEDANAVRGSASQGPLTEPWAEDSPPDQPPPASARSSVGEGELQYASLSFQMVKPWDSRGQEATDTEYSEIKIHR
The next test concerns Trypanosoma cruzi. Nature of the test: Trypanosoma cruzi phosphomannomutase and mannose-1-phosphate guanylyltransferase assay. It counts as functional. The conditions noted are these: 10 µM.
For test [5], the target named is T2, Arginase-2, mitochondrial (Homo sapiens) (UniProt P78540).
T2 sequence (whole entry): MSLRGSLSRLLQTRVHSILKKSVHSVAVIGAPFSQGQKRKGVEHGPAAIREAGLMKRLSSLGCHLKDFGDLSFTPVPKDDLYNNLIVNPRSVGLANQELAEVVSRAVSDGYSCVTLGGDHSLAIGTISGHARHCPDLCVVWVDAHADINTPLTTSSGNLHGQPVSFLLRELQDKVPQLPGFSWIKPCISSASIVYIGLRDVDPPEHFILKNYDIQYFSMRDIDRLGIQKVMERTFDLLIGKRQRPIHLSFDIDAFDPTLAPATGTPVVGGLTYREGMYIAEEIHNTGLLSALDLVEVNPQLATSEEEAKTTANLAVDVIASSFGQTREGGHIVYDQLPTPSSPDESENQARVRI
Nature of the test: in vitro enzyme assay to detect the production of urea directly proportional to the activity of Arginase II. Further: in the data most compounds retested in dose-response had high values. The format is functional. The conditions noted are these: 33.3 µM.

Test [6] concerns the target T3, Proteasome subunit beta (Trypanosoma cruzi) (UniProt O96673).
T3 sequence (whole entry): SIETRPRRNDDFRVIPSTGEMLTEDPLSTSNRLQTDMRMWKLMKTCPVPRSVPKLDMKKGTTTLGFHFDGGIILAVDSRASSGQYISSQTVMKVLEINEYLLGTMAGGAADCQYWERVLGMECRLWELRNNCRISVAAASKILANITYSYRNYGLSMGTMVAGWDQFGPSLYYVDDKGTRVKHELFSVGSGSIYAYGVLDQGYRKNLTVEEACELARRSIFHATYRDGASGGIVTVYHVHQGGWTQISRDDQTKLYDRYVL
The experiment in a line: Trypanosoma cruzi proteasome chymotrypsin-like activity (TcProtChymo) assay. Further: in the data most compounds retested in dose-response had high values. It counts as functional. The note with it: 9.37 µM.

The species entered for a further test is Homo sapiens. Nature of the test: To identify inhibition of the IFN signalling (Jak-Stat) pathway via expression of an eGFP reporter gene under the control of an IFN-stimulated response element (ISRE) containing MxA promoter. The format is functional. The conditions noted are these: 30 µM.
Test [7] has as its target T4, Tyrosyl-tRNA synthetase, putative (Trypanosoma cruzi (strain CL Brener)) (UniProt Q4DSP6).
T4 sequence (whole entry): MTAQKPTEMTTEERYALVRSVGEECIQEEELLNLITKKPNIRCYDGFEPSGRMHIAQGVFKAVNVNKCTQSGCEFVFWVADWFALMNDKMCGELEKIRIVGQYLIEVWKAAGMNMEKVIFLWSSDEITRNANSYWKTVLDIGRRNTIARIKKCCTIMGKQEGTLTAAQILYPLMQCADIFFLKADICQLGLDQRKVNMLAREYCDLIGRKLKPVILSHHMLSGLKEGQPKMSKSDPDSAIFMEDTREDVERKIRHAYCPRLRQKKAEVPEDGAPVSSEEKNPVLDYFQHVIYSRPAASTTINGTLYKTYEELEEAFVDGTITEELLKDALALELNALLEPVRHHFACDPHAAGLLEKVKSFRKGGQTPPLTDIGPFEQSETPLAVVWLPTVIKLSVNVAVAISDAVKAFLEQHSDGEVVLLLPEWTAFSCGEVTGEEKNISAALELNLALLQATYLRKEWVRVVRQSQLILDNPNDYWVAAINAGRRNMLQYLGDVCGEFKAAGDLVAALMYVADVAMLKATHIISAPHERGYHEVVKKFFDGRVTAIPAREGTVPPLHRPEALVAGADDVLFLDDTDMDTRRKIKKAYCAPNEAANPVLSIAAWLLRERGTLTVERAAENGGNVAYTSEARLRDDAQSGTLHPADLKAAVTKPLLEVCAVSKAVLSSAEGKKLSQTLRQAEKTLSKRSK
Nature of the test: Trypanosoma cruzi tyrosyl tRNA synthetase (TcYRS) _High Tyrosine SOP. Further: in the data most compounds retested in dose-response had high values. The note with it: 30 µM. It counts as functional.

For test [8], the target named is T4, Tyrosyl-tRNA synthetase, putative (Trypanosoma cruzi (strain CL Brener)). Nature of the test: Trypanosoma cruzi tyrosyl tRNA synthetase (TcYRS) SOP. The format is functional. The conditions noted are these: 30 µM.
Test [9] has as its target Chromo domain-containing protein 1 (Saccharomyces cerevisiae (strain ATCC 204508 / S288c) (Baker's yeast)) (UniProt P32657). Nature of the test: ScCHD-1 Enzyme Inhibition Assay. Further: in the data most compounds retested in dose-response had high values. The note with it: 30 µM. It counts as functional.

For some assays here: Measured potencies and affinities stand elsewhere.

Chain of Protein translocase subunit SecA (Escherichia coli (strain K12)) (P10408 whole entry): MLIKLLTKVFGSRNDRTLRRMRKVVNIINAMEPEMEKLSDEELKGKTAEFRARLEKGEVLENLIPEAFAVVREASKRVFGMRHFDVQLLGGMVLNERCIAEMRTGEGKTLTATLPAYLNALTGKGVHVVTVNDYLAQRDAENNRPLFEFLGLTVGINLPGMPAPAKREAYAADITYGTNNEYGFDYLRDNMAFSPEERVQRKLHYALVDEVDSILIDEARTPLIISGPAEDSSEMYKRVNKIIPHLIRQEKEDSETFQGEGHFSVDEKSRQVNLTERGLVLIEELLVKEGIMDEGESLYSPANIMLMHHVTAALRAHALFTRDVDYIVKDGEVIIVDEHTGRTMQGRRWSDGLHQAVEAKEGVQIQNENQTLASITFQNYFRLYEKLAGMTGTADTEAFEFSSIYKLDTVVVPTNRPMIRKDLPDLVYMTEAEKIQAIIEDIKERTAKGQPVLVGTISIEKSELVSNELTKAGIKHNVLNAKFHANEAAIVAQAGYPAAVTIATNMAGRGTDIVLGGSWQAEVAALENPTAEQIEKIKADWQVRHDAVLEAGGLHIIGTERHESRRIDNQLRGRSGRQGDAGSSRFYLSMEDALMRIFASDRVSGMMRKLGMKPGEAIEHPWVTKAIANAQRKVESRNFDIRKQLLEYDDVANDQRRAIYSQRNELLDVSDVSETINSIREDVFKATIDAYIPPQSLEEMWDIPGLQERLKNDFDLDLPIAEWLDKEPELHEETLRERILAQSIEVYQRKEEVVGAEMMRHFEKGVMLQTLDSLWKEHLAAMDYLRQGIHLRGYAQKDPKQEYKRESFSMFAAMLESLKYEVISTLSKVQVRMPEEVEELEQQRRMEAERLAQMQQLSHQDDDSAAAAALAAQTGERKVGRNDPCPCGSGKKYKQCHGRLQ
Chain of Chromo domain-containing protein 1 (Saccharomyces cerevisiae (strain ATCC 204508 / S288c) (Baker's yeast)) (P32657 whole entry, the tested form may be a part): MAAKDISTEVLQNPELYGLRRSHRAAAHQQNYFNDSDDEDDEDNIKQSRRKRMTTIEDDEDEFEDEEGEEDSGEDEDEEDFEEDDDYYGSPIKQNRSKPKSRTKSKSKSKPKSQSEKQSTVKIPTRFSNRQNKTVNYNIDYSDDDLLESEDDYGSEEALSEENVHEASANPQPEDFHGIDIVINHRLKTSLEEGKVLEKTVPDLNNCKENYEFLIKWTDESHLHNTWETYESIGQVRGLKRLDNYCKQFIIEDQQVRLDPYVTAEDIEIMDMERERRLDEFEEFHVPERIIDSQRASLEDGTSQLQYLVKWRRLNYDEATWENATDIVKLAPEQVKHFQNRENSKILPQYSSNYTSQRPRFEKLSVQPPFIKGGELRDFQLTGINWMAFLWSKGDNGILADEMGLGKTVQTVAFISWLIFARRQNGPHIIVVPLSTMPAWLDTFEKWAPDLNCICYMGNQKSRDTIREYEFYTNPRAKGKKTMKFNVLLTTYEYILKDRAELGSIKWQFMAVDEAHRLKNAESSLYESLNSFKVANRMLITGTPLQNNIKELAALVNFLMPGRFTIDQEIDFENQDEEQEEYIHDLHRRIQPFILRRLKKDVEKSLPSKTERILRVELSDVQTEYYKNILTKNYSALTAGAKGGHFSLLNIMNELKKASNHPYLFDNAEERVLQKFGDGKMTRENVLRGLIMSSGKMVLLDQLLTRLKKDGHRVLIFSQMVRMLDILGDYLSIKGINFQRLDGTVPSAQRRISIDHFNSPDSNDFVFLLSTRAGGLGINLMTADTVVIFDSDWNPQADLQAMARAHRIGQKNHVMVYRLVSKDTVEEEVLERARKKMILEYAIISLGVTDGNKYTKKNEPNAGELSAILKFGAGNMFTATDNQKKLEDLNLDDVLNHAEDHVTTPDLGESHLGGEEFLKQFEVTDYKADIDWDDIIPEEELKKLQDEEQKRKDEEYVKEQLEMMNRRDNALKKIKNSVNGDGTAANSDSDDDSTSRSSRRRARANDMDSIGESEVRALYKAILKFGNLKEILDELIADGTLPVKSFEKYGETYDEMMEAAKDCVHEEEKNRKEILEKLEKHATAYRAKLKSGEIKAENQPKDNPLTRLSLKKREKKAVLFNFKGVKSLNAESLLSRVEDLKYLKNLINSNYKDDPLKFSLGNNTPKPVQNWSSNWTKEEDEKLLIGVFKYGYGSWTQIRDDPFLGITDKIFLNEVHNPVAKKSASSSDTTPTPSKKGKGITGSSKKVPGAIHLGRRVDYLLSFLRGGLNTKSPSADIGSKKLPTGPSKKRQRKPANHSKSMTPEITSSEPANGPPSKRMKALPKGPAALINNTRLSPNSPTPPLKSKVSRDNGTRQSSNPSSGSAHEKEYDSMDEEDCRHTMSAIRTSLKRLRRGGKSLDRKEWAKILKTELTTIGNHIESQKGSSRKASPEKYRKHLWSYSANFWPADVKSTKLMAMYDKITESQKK

`O=C(O)C1CCCCN1C(=O)c1cccc(C(F)(F)F)c1` (stereo not given): the Percent Effect was -6.15% in [1]; 13.2% in test [2]; -2.92% in test [3]; 7.67% in test [4]; 1.4% in the test with Trypanosoma cruzi; -2.88% in test [5]. For the same molecule, the Percent Effect in test [6] is 2.62%; in the test listed under Homo sapiens it was -1.55%; in test [7], 4.43%; in test [8], 16.1%; in test [9], 3.59%.

As to `O=C(CCc1ccccn1)N1CCN(C(=O)CC2CCCCC2)CC1`, the Percent Effect in test [1] was -6.55%; in test [2] it was 15.6%; in test [3] it was -6.12%; in test [4], -12.3%; with Trypanosoma cruzi, 4.41%; in test [5], -5.68%. For the same molecule, the Percent Effect in test [6] was 10.9%; in the test filed under Homo sapiens it was 4.51%; in test [7] it was 5.71%; in test [8], 18.8%; in [9] it was -18.5%.

For `CNc1cc(CCNC(=O)c2cccnc2)nc(-c2ccncc2)n1`, the Percent Effect in test [1] is -1.87%; in test [2], 9.46%; in [3], 12.1%; in [4] it was 1.21%; in the test on Trypanosoma cruzi, -6.13%; in test [5] it was 2.09%. Also, the Percent Effect is 12% in [6]; -0.444% in the test filed under Homo sapiens; 4.3% in [7]; 6.49% in test [8]; -5.16% in [9].

With `Cc1cc(C)n(CCCNC(=O)[C@@H](C)NC(=O)OC(C)(C)C)n1`, the Percent Effect is -6.34% in test [1]; 7.89% in test [2]; 8.18% in test [3]; 0.0654% in [4]; 7.5% with Trypanosoma cruzi; -4.73% in test [5]. Also, the Percent Effect in test [6] was 13.3%; in the test filed under Homo sapiens, 5.91%; in test [7] it was 3.19%; in test [8], 10.4%; in test [9] it was -1.9%.

`CN(C)S(=O)(=O)N1C[C@@H](Oc2ccccn2)[C@H]2OCCC[C@H]21`: the Percent Effect in [1] is -3.77%; in test [2], 10.4%; in test [3], 5.04%; in [4] it was 3.32%; in the test on Trypanosoma cruzi, 0.493%; in test [5], -3.23%. The Percent Effect is 8.7% in test [6]; 24.1% in the test filed under Homo sapiens; -4.23% in [7]; 8.97% in test [8]; -11.1% in test [9].

`Cc1ccc(CNC(CN2CCN(C)CC2)c2ccccc2)cc1` (stereo not given): the Percent Effect in test [1] is -5.66%; in [2], 8.11%; in test [3] it was -8.66%; in test [4], -0.353%; in the test with Trypanosoma cruzi it was -2.05%; in test [5] it was -1.74%. In addition, the Percent Effect is 7.64% in test [6]; 13.4% in the test listed under Homo sapiens; 3.23% in test [7]; 8.64% in test [8]; -3.22% in test [9].

As for `CC(=O)Nc1nc(CN2CCCC2Cn2cncn2)cs1` (stereo not given), the Percent Effect in [1] was -7.57%; in test [2] it was 13%; in test [3] it was -6.56%; in [4], 16.5%; in the test with Trypanosoma cruzi, 10.3%; in [5] it was 2.85%. Besides, the Percent Effect was 9.29% in [6]; 18.8% in the test listed under Homo sapiens; 9.71% in test [7]; 26.8% in test [8]; -12.8% in test [9].

As to `Cc1cccc(N2CCN(CCCNC(=O)c3nccn3C)CC2)c1`, the Percent Effect in [1] is -2.68%; in [2], 5.41%; in test [3], -5.72%; in test [4], -1.22%; with Trypanosoma cruzi, 4.49%; in [5], 38.3%. In addition, the Percent Effect in [6] is 12.9%; in the test listed under Homo sapiens, 7.26%; in test [7] it was 11.9%; in test [8], 18.3%; in [9], -2.27%.

For `Cc1nn(C)cc1CN(C)Cc1cc2c(cc1OC(F)F)OCO2`, the Percent Effect was -4.54% in test [1]; 0% in test [2]; -4.17% in test [3]; -1.2% in test [4]; 1.07% in the test on Trypanosoma cruzi; -0.744% in [5]. Further, the Percent Effect in test [6] is -3.18%; in the test filed under Homo sapiens, -8.11%; in test [7], -1.07%; in test [8] it was 3.7%; in test [9], -3.28%.

As to `CN(Cc1cnn(C)c1)C(=O)Cn1c(CS(C)(=O)=O)nc2ccccc21`, the Percent Effect in [1] is -1.5%; in [2] it was 10.5%; in [3] it was 3.77%; in [4] it was -0.257%; in the test with Trypanosoma cruzi, -3.6%; in test [5], -8.28%. Further, the Percent Effect was 11.2% in test [6]; 9.18% in the test filed under Homo sapiens; 5.32% in test [7]; 10.4% in test [8]; -3.69% in test [9].

(Values after ChEMBL document CHEMBL3988442, “University of Dundee, Small-Polar-MMV Screening Library” (2021).)
